Experimental findings from paper PMC13494018 are described below.

This experiment concerns the target CD276, Q5ZPR3.

A number with no mark means an inactive call. The rule behind the calls is not given here.

CD276, Q5ZPR3, sequence (Q5ZPR3 whole entry): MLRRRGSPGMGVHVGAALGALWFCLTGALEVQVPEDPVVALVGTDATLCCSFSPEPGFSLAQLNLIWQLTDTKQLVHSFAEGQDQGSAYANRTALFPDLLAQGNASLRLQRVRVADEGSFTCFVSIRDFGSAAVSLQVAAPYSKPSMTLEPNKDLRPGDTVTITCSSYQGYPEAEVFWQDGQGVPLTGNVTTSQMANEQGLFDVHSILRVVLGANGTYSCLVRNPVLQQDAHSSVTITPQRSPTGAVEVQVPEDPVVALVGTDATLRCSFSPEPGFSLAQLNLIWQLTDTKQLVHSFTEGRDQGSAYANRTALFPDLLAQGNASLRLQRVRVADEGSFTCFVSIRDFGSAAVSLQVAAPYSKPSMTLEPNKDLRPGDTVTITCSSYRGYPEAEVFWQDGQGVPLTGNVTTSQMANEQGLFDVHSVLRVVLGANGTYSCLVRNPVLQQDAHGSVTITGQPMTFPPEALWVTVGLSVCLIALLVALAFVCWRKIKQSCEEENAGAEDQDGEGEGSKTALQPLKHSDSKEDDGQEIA

B1: design_611_394c5ea9-a0d3-47c4-9d48-89ba6a28fdd0_2343_dldesign_0_cycle1_af2pred (protein)
chain: AQALADQQLIATVKAALKNAEELYKKDKKAGAKAFAAAAEVAKLAIEGSSAAAKPELKALEKKAKENEKKAKEDA
As to B1, the “binding in a display sort” value is “not found”.

B2: design_611_394c5ea9-a0d3-47c4-9d48-89ba6a28fdd0_940_dldesign_0_cycle1_af2pred (protein)
chain: MKVEEAGNKAKALLVATANAAIAADPARAQEIAKKMAEGIEKIDKLTEEEKKKLDEYSEEEQAKKVEELGKELAKEIA
On to B2, for which the “binding in a display sort” value was “not found”.

B3: design_611_394c5ea9-a0d3-47c4-9d48-89ba6a28fdd0_881_dldesign_0_cycle1_af2pred (protein)
chain: GAAEAAKALAKGVAASVKRLAKEGLEEAKKDPEKGRAILENAKTFAEAVKATDPEIGDKALKYVEEAKKEAEKIVKE
Regarding B3, the “binding in a display sort” value is “not found”.

B4: design_611_394c5ea9-a0d3-47c4-9d48-89ba6a28fdd0_2334_dldesign_0_cycle1_af2pred (protein)
chain: MTPAEAQLQAGEVFLRAAEQALKAGNYESAIKLAELAIEAAKQAKKLAKAAGDEATAKKAEEVEKKAKEVLKKAKE
Regarding B4, the “binding in a display sort” value is “not found”.

B5: design_611_394c5ea9-a0d3-47c4-9d48-89ba6a28fdd0_1184_dldesign_0_cycle1_af2pred (protein)
chain: GEAARERGEELVKEAEAALAAAKAAAAADPAAGLAAANAAIGLAVERMEELARLGPEARPAIERLTAIATELSKLALALKAAL
For B5, the “binding in a display sort” value is “not found”.

B6: design_611_394c5ea9-a0d3-47c4-9d48-89ba6a28fdd0_2213_dldesign_0_cycle1_af2pred (protein)
chain: GQELLAQAQKELKEGKALMKEGKYKEALAKFTQAANLAAKAAAAYADQPIAKQANAVLAEAVENMAKAQALID
As for B6, the “binding in a display sort” value is “not found”.

B7: design_611_394c5ea9-a0d3-47c4-9d48-89ba6a28fdd0_1787_dldesign_0_cycle1_af2pred (protein)
chain: AAAAIAAATTGMNIAKKNANTLLAQAEATGNAGLADAAKVAADIVKANAKAAAKLADADTGAALVKDAEDFAKATNAKIAAVKAKA
For B7, the “binding in a display sort” value was “not found”.

B8: design_611_394c5ea9-a0d3-47c4-9d48-89ba6a28fdd0_1995_dldesign_0_cycle1_af2pred (protein)
chain: AELAKQIAKKVMETAIKIAEEETPEAGIEAGKRAAMTAVALGDLETAEETIERVVEIARKKDPEAAERAREELEAAYARALAAVAAS
B8: the “binding in a display sort” value was “not found”.

B9: design_612_bdadb936-3f14-48ad-830f-718e38d81c30_88_dldesign_0_cycle1_af2pred (protein)
chain: AAAAAAGEAALARLETEGAAAAAAAAADPAAAGEEIERVLALQAEVARAHPSVAAEAAAIARRYNAAIARAVVAA
On to B9, for which the “binding in a display sort” value is “not found”.

B10: design_611_394c5ea9-a0d3-47c4-9d48-89ba6a28fdd0_2003_dldesign_0_cycle1_af2pred (protein)
chain: GELKEQTAQLLETAIQAAKLSAKQAQAAIKAATIAGSQSPETKEISEEYGKKAIEAAKKSAEEAQKVIKEWLKLVKE
Regarding B10, the “binding in a display sort” value is “not found”.

B11: design_611_394c5ea9-a0d3-47c4-9d48-89ba6a28fdd0_908_dldesign_0_cycle1_af2pred (protein)
chain: AAAAARAAAVAAAEAAAAEAIKELKAAAEEAKTATPEEAAKLMNEMLAKASRQALAMQASGDPAAAAAGARLIAAAVEYAKEIDEAIR
On to B11, for which the “binding in a display sort” value was “not found”.

B12: design_611_394c5ea9-a0d3-47c4-9d48-89ba6a28fdd0_749_dldesign_0_cycle1_af2pred (protein)
chain: AAAEAAAERARQAAKAAMKSLTLAYEALGKPEQAKEDIAKVEKAIEEDPEKGAALARELAAQAAREAIKANAA
With B12, the “binding in a display sort” value was “not found”.

B13: design_611_394c5ea9-a0d3-47c4-9d48-89ba6a28fdd0_1238_dldesign_0_cycle1_af2pred (protein)
chain: SAADEQAKAIAVASTQSILDQAKKILEEHPEIKEEGEKLVEEIKKLLEKAKTGDAATASKALSESLELYGKLAELAK
With B13, the “binding in a display sort” value was “not found”.

B14: design_611_394c5ea9-a0d3-47c4-9d48-89ba6a28fdd0_1153_dldesign_0_cycle1_af2pred (protein)
chain: MEEKKKKIEEEANKVIEEATKVAELAKKHPAMRPALIAANAAISMANNAIRNIENVESAEKQLKVAKALMEYAKATAKALLAAA
Regarding B14, the “binding in a display sort” value is “not found”.

B15: design_611_394c5ea9-a0d3-47c4-9d48-89ba6a28fdd0_1469_dldesign_0_cycle1_af2pred (protein)
chain: GKERAVEIMRRGLTEVAKEALKVSPEVAGVVQTALAKAIGAAAESMEKALEVLKKGAEEAEKLDPEIGKKVREVLKKVEEAYKE
For the molecule B15, the “binding in a display sort” value was “not found”.

B16: design_611_394c5ea9-a0d3-47c4-9d48-89ba6a28fdd0_1764_dldesign_0_cycle1_af2pred (protein)
chain: MLAEEARKYAEKGAEGEDSEEWFAKAAELYAQALLTSEEEARATFEALREVAERYPEKAEKVYAAISRGVQLAAQQAL
Consider B16, for which the “binding in a display sort” value was “not found”.

B17: design_611_394c5ea9-a0d3-47c4-9d48-89ba6a28fdd0_2254_dldesign_0_cycle1_af2pred (protein)
chain: GKEEAQKLVEEAREAAKKAKEYTAKALAEDLEAEGAKSWAALNEALAKASQAAQLDPELGSAAIAEVVETAKEIKEKLDAAKAA
For the molecule B17, the “binding in a display sort” value was “not found”.

B18: design_611_394c5ea9-a0d3-47c4-9d48-89ba6a28fdd0_1679_dldesign_0_cycle1_af2pred (protein)
chain: GEELEKAKEEAEKLTDLAKALAAQGTPLGKAAANAMSDSAVKIVLDTAKKLGKEEEGKKYADEIKAATAAALAA
Take B18: the “binding in a display sort” value is “not found”.

B19: design_611_394c5ea9-a0d3-47c4-9d48-89ba6a28fdd0_1178_dldesign_0_cycle1_af2pred (protein)
chain: AELLAAAGELAVEAARYAAEADRFGPEAAPAAELFREAQKLAVQANQNPATAAEYYAKAKELMKKGKELMKKAKA
For the molecule B19, the “binding in a display sort” value is “not found”.

B20: design_611_394c5ea9-a0d3-47c4-9d48-89ba6a28fdd0_1531_dldesign_0_cycle1_af2pred (protein)
chain: AQAQVEAMARNAAAGMRALARADGHPDVGEEMAALVLADPVEGARRAVELARERLSPEVAAAVAEIARIQIETA
For B20, the “binding in a display sort” value is “not found”.

B21: design_611_394c5ea9-a0d3-47c4-9d48-89ba6a28fdd0_1451_dldesign_0_cycle1_af2pred (protein)
chain: AQAIEVANKTAAAMKKQAEALAAEGEANPETAWKHYETAAKLYEIAADMVAAAGGDPAVAAALKAKAAEYKAKAKAAKAA
On to B21, for which the “binding in a display sort” value was “not found”.

B22: design_612_bdadb936-3f14-48ad-830f-718e38d81c30_198_dldesign_0_cycle1_af2pred (protein)
chain: DAAVAQGQKLRDAALAALAAATTLAQFNAAAQQGLAALAQITALIVAHPEAGPQLQKLAAEVLAAIEAARARALAA
Turning to B22, the “binding in a display sort” value is “not found”.

B23: design_611_394c5ea9-a0d3-47c4-9d48-89ba6a28fdd0_1130_dldesign_0_cycle1_af2pred (protein)
chain: MEEELKKISQAAAQAQQAAIDAKDPALRAELAQAAVEIMKLMDKAAKSTPEEAKKLAEEAEKIAEEAQKKAKASG
On to B23, for which the “binding in a display sort” value is “not found”.

B24: design_612_bdadb936-3f14-48ad-830f-718e38d81c30_35_dldesign_0_cycle1_af2pred (protein)
chain: SEAEKEAAKAEVRALGAQALDVALRAAARQGAPVAELAAVVQQISQLVDQGIALVEKGDLEAGLALAQQALQLAQQFAA
B24: the “binding in a display sort” value is “not found”.

B25: design_612_bdadb936-3f14-48ad-830f-718e38d81c30_247_dldesign_0_cycle1_af2pred (protein)
chain: GALGRSVARDTARAFLADPEKGKEMADIAAGVGATDAAAGRAALEELLRLAKEHPEVAEQLEAAAKKVAAAIKQAEAAAA
As for B25, the “binding in a display sort” value is “not found”.

B26: design_611_394c5ea9-a0d3-47c4-9d48-89ba6a28fdd0_2077_dldesign_0_cycle1_af2pred (protein)
chain: ASEELLKEAVTLNMRLAVEFPEVAKYARAAAHYLMAGDAEKAVESAEKMLEEAKKAGPEAAALAEKALKATKAAAADQAAER
For B26, the “binding in a display sort” value was “not found”.

B27: design_611_394c5ea9-a0d3-47c4-9d48-89ba6a28fdd0_765_dldesign_0_cycle1_af2pred (protein)
chain: SSREGAAQLLLDVAKQAAAALKAAGGDEERAKKILEEAKKAAATTFEETQKALAKAAREAVKYQAAVEAA
As for B27, the “binding in a display sort” value is “not found”.

B28: design_611_394c5ea9-a0d3-47c4-9d48-89ba6a28fdd0_2413_dldesign_0_cycle1_af2pred (protein)
chain: TAEQVEKLKERAIERLKKAAELDKEAAEELLKLYEEMKKVSENLGEAALLAAKAAAIAKNPEARALASQALADLSQAAILAAA
Regarding B28, the “binding in a display sort” value was “not found”.

B29: design_611_394c5ea9-a0d3-47c4-9d48-89ba6a28fdd0_2429_dldesign_0_cycle1_af2pred (protein)
chain: GPERAELLRNAARQAEEAIRKGDESPDGVLYYTAAALIVANAIGDPELRAKAQAAAALSPEEARKVAEELRELALERARELA
On to B29, for which the “binding in a display sort” value was “not found”.

B30: design_611_394c5ea9-a0d3-47c4-9d48-89ba6a28fdd0_1283_dldesign_0_cycle1_af2pred (protein)
chain: DTAAAQGLLAGVQAFTRRRFEAAERALRAGDREAMLAAARDLETAADIAEATAKQVPPALAAQAQALAKQARERAEEARRAAEA
For B30, the “binding in a display sort” value is “not found”.

B31: design_611_394c5ea9-a0d3-47c4-9d48-89ba6a28fdd0_1121_dldesign_0_cycle1_af2pred (protein)
chain: SSSYEEVTAEMAAITAKAQEGVEAAKKDPAEAKKIAAEIAAKAKEIAASGFSEGAAQMAKNAAARVQKVIDAELAK
Regarding B31, the “binding in a display sort” value is “not found”.

B32: design_611_394c5ea9-a0d3-47c4-9d48-89ba6a28fdd0_705_dldesign_0_cycle1_af2pred (protein)
chain: AEAQEQAKKEYEKAKAVADAALATAKATGDVTAQQAKVLDAAIEAAKKAQELGDGETANKVMQVATKAMTAMAAAG
B32: the “binding in a display sort” value is “not found”.

B33: design_611_394c5ea9-a0d3-47c4-9d48-89ba6a28fdd0_2091_dldesign_0_cycle1_af2pred (protein)
chain: RAALEEALAKARELAEKVGEEDPEVAKEVLELIDKAAATSPATGLYYLLQALELMSRYAKESGSEVAREAAEALRAAVAIWSRLAIA
Consider B33, for which the “binding in a display sort” value was “not found”.

B34: design_611_394c5ea9-a0d3-47c4-9d48-89ba6a28fdd0_1683_dldesign_0_cycle1_af2pred (protein)
chain: DEAEELVRLVEEARALAIDPATRGQGVTLFLLVGIRSGPAVRAAAVEAARAAREAAALPPEERARRLEELAARVIAAIRAEA
For the molecule B34, the “binding in a display sort” value is “not found”.

B35: design_611_394c5ea9-a0d3-47c4-9d48-89ba6a28fdd0_1101_dldesign_0_cycle1_af2pred (protein)
chain: MGGELLLDVMRAAAEAQREIAELGKEKGIPEEVTQALINRVSAAVAAVAKAAIAGDDAAKAAAAAARAAIDATLAEARAL
For B35, the “binding in a display sort” value was “not found”.

B36: design_611_394c5ea9-a0d3-47c4-9d48-89ba6a28fdd0_1682_dldesign_0_cycle1_af2pred (protein)
chain: SAALEELREKGKAEANALISASMKAAAAGLAGDAATAAAAAATIEANAKEAKEKAKEYPEAKEYYEKAAKVNTQLAEGAKLL
As for B36, the “binding in a display sort” value is “not found”.

B37: design_611_394c5ea9-a0d3-47c4-9d48-89ba6a28fdd0_1623_dldesign_0_cycle1_af2pred (protein)
chain: SAEVLAAAEKLVEIGELARKAAEAFPELAEKAAEAANLAALGLAKLASGATAAEGKKAMEKAEELAKELKKAL
With B37, the “binding in a display sort” value is “not found”.

B38: design_611_394c5ea9-a0d3-47c4-9d48-89ba6a28fdd0_785_dldesign_0_cycle1_af2pred (protein)
chain: LKAEAEKLAKEAAAKAKEAAAAGDAVAALAYQAAANMARSALRADPESAAKLLEVGRALKQQGDATHAAFKA
Take B38: the “binding in a display sort” value is “not found”.
